The results in this text go back to ChEMBL document CHEMBL3433997, “St. Jude Leishmania screening dataset” (2016).

The target of this experiment is Glucose transporter (Leishmania mexicana) (UniProt O61059). Put plainly: ST_JUDE_LEISH: Cytotoxicity at 2uM final concentration against transgenic Leishmania Mexicana promastigotes LmGT2 that are glucose transport deficient and complemented with the L. Mexicana glucose transporter 2. Activity is measured by DNA content using SYBR green in vitro. The experiment is classed as functional.
What is called inhibition is the drop in the measured response relative to a control, in per cent. Regarding `c1cc2[nH]c(CCc3nc4cc(C5=NC6CCCCC6N5)ccc4[nH]3)nc2cc1C1=NC2CCCCC2N1` (stereo not given), the inhibition is 6.48%.
The value for `CN1CCN(c2ccnc3ccc(NC(=O)Nc4ccc(-c5ccncc5)c5ccccc45)cc23)CC1` was 5.81%.
As to `CN(C)c1nc2cc(-n3cnc4cc(-c5ccc(Cl)cc5)sc4c3=O)ccc2n1CCCN1CCCCC1`, the inhibition is 5.06%.
The value for `Fc1cccc(COc2ccc(Nc3ncnc4sc(C#CC5CCCCN5)cc34)cc2Cl)c1` (stereo not given) was -0.16%; that for `Cc1cc(=NN=Cc2ccccc2F)c2cccc(C)c2[nH]1` was 0.4%.
Consider `O=C(Nc1cccc(-c2cccc(-c3nc4ccccc4[nH]3)c2)c1)c1ccncc1`, for which the inhibition is 0.44%.
For the compound `O=C(NCC1CCC(CNCCc2ccccc2)CC1)Nc1ccc(Cl)c(Cl)c1` (stereo not given), the inhibition was -2.11%.
As to `CC1(C)CN(CCC2CCC(NC(=O)/C=C/c3ccc(F)cc3F)CC2)Cc2ccc(C#N)cc21` (stereo not given), the inhibition was -1.19%.
Regarding `Cc1cc2ccc(/C=C/C(=O)NC3CCC(CCN4CCc5ccc(C#N)cc5CC4)CC3)cc2[nH]1` (stereo not given), the inhibition is 2.92%.
As for `CN(Cc1ccccc1)C1CCN(c2cc(NC(=O)c3cccc(F)c3)ccn2)CC1`, the inhibition was 6.54%.
Turning to `C=CCOC(=O)O[C@@H]1[C@@H](OC(=O)OCC=C)[C@@H](OC)O[C@H](COC(c2ccccc2)(c2ccccc2)c2ccccc2)[C@H]1OC(=O)OCC=C`, the inhibition turned out to be 4.42%.
Turning to `CCOC(=O)NCCSC(C)(C)[C@H](NC(=O)[C@H](Cc1cc2ccccc2s1)[C@H](CC)N(O)C=O)C(=O)Nc1nccs1`, the inhibition is -0.04%.
Regarding `CC(C)(CNC(=O)/C=C/c1ccc(Cl)c(Cl)c1)CNc1cc(=O)c2ccccc2[nH]1`, the inhibition is -2.49%.
The value for `CC(=O)Nc1cccc(C(=O)Nc2cccc(-c3cccc(-c4nc5cc(F)ccc5[nH]4)c3)c2)c1` was 7.22%; that for `C=CCNc1cc(-c2ccccn2)nc(-c2ccccn2)n1` was 6.05%; that for `FC(F)(F)c1cccc(Nc2nc(-c3ccccc3)nc3ncccc23)c1` was 3.04%.
On to `CCC(CC)(CCC#N)CN(C[C@@H](O)[C@H](Cc1ccccc1)NC(=O)OC(C)(C)C)S(=O)(=O)c1ccc(OC)cc1`, for which the inhibition came to 0.65%.
As to `COc1cc(C(=O)NC2CCN(Cc3ccccc3)CC2)ccc1-c1nc2cc(Cl)c(C)cc2[nH]1`, the inhibition stood at 5.5%.
On to `Cn1c(NC2CCN(CC3CCN(C(=O)/C=C/c4ccc(Cl)c(Cl)c4)CC3)CC2)nc2ccccc21`, for which the inhibition worked out at 81.9%.
The value for `Cc1nnc(-c2ccc3ccccc3c2)c2cn(-c3cccc([N+](=O)[O-])c3)nc12` was 3.91%.
For `COC(=O)Cc1ccc(N)c2ccccc12`, the inhibition was -2.13%.
In the case of `COc1ccc2c(c1)CC(NCc1ccc(-c3ccc4nc[nH]c4c3)cc1)C2` (stereo not given) it was 1.31%; in that of `Cc1cccc2nc(-c3cccc(-c4ccc(NC(=O)C(C)C(=O)NC(C)C)cc4)c3)[nH]c12` (stereo not given), 2.38%.
For `CC(CO)(CO)NCc1cc2c3ccccc3c(CNC(C)(CO)CO)cc2c2ccccc12`, the inhibition was 2.67%.
As for `COc1ccc(CNCc2cccc(-c3cccc(-c4nc5cc(F)ccc5[nH]4)c3)c2)cc1`, the inhibition was -0.04%.
For the compound `COc1ccc2ncc(C#N)c(CCN3CCC(NCc4ccc5c(n4)NC(=O)CS5)CC3)c2n1`, the inhibition was determined as 0.77%.
In the case of `COc1cc(C)cc(CN2CCC(Cc3ccccc3)CC2)c1O`, the inhibition was determined as 1.48%.
As to `Oc1ccc(CCNc2nc(NCc3ccccc3Oc3ccc(C(F)(F)F)cc3)nc(N3CCNCC3)n2)cc1`, the inhibition is -2.4%.
As to `S=C(Nc1ccc(Cl)cc1)Nc1ccc(Nc2ccccc2)cc1`, the inhibition turned out to be 5%.
The value for `COc1ccccc1C1CCN(C2CCC(NC(=O)c3ccc4[nH]c(-c5ccc(C)cc5)nc4c3)CC2)CC1` (stereo not given) was 2.37%; that for `Cc1cccc2nc(-c3ccc(-c4ccc(NC(=O)Nc5ccc(Cl)cc5)cc4)cc3)[nH]c12` was -1.04%; that for `c1ccc(-c2cc(NCCNc3cc(-c4ccccc4)nc4ccccc34)c3ccccc3n2)cc1` was 15.2%.
As for `Cc1cc(C)c(C)c(OCCCON2C(=N)N=C(N)NC2(C)C)c1C`, the inhibition came out at 2.17%.
As to `O=C(Nc1cccc(C(F)(F)F)c1)Nc1ccc(Cl)c(C(F)(F)F)c1`, the inhibition is -0.99%.
The value for `O=C(COc1cnc2ccccc2n1)Nc1ccccc1Sc1ccc(Cl)cc1` was 3.2%; that for `CC(C)C[C@H](Nc1ccnc(NCC2CCCCC2)n1)C(=O)NCCc1ccccc1` was 0.72%.
For `NCCC(=O)Nc1ccc(-c2cnc3[nH]cc(-c4ccc(C(=O)O)cc4)c3c2)cn1`, the inhibition came out at 0.13%.
As to `COc1ccccc1CNc1ccnc(N2CC(Oc3ccc(F)cc3)C2)n1`, the inhibition is -2.53%.
With `CN1CCCN(c2ccnc3cc4c(cc23)N(C(=O)c2ccc(Cl)cc2Cl)CC4)CC1`, the inhibition worked out at 0.94%.
Take `COc1ccc(NC(=O)c2cc(-c3ccc(NC(C)=O)cc3)cnc2N)cc1`: the inhibition was found to be 0.5%.
